Experimental data published in PubChem BioAssay (NCI).
This is part of a sample that, as a whole, favours compounds with a hit. Of some 79,000 tested, about 15% had one in any assay. Calls of active or inactive are those of the source. No stated cut-off is given here; in the data, active means growth inhibition above about 70%; inactive means the rest.

experiment: NCI Yeast Anticancer Drug Screen. Data for the mlh1 rad18 strain (AID 175); conditions: S. cerevisiae mlh1 rad18 strain growth inhibition; at 50.0 µM; stronger effect = higher value
Outline: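 Cells of a genetically altered yeast strain, deficient in DNA damage repair, were treated with compound. Their growth was then compared with that of vehicle-treated cultures to give inhibition.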

Structure (SMILES) | growth inhibition
Cc1cnc(N)s1 | 9.45% (inactive)
Cc1cc(O)c(/C=N/C(=S)NCCc2ccccc2)c(=O)o1 | -20.6% (inactive)
O=C(Nc1cccc([N+](=O)[O-])c1)OCC#CCOC(=O)Nc1cccc([N+](=O)[O-])c1 | 16.1% (inactive)
COC(=O)/C(=N\NC(=S)NN)C(C(=O)C(=O)Nc1ccccc1C(N)=O)c1nc2ccccc2[nH]c1=O (stereo not given) | 23.1% (inactive)
CC(=O)Oc1ccc(C(c2ccc(OC(C)=O)cc2)c2ccccn2)cc1 | -22.9% (inactive)
C[S+](C)N(c1ccccc1)C(C)(C)C | -6.1% (inactive)
N/C=N/OCc1ccccc1 | 5.75% (inactive)
CCCCCC(=O)Oc1ccccc1OC | -7.9% (inactive)
Cc1cc(C)n2nc3c4ccsc4ncc3c2n1 | -6.8% (inactive)
CC1=CC=CC(C)(C)C(=O)C1=O | -15.4% (inactive)
CC1(C)NNC(=S)NC1=O | -5.5% (inactive)
Oc1cccnc1CN1CCOCC1 | 6.95% (inactive)
Cc1cc(C)c(C(=O)O)c(C)c1Br | 4.5% (inactive)
CNc1ccn(C2OC(CO)C(O)C2O)c(=O)n1 (stereo not given) | 8.25% (inactive)
O=C(c1ccc(Cl)cc1)C(c1ccccc1)N1CCCCC1 (stereo not given) | 6.85% (inactive)
Nc1nnc2nc(CC(=O)c3ccc(F)cc3)c(CC(=O)c3ccc(F)cc3)nn12 | 6.7% (inactive)
Oc1ccc2c(c1)c1ccccc1c1ncccc21 | 49% (inactive)
COC1(C)CNc2ccccc2C(=O)N1 (stereo not given) | 6.55% (inactive)
CCN(CC)CCCNc1ccnc2ccc(Cl)cc12 | 2.55% (inactive)
O=C(NC(=O)c1ccccc1[N+](=O)[O-])Nc1ccc(Oc2ncc(Cl)cn2)c(C(F)(F)F)c1 | -54.6% (inactive)

Structure (SMILES) | growth inhibition
CC(C#N)N(C)c1c([N+](=O)[O-])c(=O)n(C)c(=O)n1C (stereo not given) | -20.7% (inactive)
Cc1nc(-c2ccccc2)nc2c1nc(Cc1ccc(Cl)cc1)n2Nc1ccccc1 | 40.5% (inactive)
C[C@@]1(Cc2ccccc2)C(=O)N2[C@@H](CO)C(c3ccccc3)O[C@]2(C)c2ccccc21 (stereo not given in full) | -29.3% (inactive)
CN(C)c1ccc(/C=C(\C#N)c2ccccc2Br)cc1 | 3.95% (inactive)
NCC(=O)NC1CCCCC1 | 5.3% (inactive)
NNC(=Nc1ccccc1)SCc1ccccc1 | -30.9% (inactive)
C/C(=N/NC(N)=O)c1ccc(C)o1 | 0.35% (inactive)
CNCC(OC)OC | 11.2% (inactive)
Cc1c[nH]c(=O)n(CC(=O)C2(O)CCC3C4CCC5=CC(=O)CCC5(C)C4CCC32C)c1=O (stereo not given) | -1.35% (inactive)
Cc1cc2nc(C(C)(C)O)[nH]c2cc1C | 13.2% (inactive)
COc1cc(/C=N\N=C(/C)c2ccc(C)cc2C)cc(OC)c1OC | 24.6% (inactive)
N/N=C(\c1nc2ccc([N+](=O)[O-])cc2[nH]c1=O)C(O)c1ccc(Cl)c(Cl)c1 (stereo not given) | -6.6% (inactive)
O=C(c1ccccc1)C(c1ccccc1)(c1ccccc1)c1ccccc1 | 24.1% (inactive)
CN(C)C(=S)N(C)C | -23.7% (inactive)
C=CCCCC1CCCNC1=O (stereo not given) | 0.45% (inactive)
CC(Cl)C(O)C#N (stereo not given) | -16.2% (inactive)
O=c1cc(-c2ccc(O)cc2)oc2cc(O)cc(O)c12 | -14.9% (inactive)
CC1(C)O[C@H]2Cn3c(c(C#N)c4ccccc43)[C@H]2O1 | -21.2% (inactive)
CSc1cnc2ccccc2c1Sc1c[nH]c2ccccc2c1=O | -12.4% (inactive)
N#Cc1c(Br)n(C2OC(CO)C(O)C2O)c2ncncc12 (stereo not given) | 2.7% (inactive)
